# Source: PubChem BioAssay (Broad Institute)
# This is a sample that favours compounds with a hit; in the whole collection about 2.8% have one here.
# PglD inh – PglD (C. jejuni) enzyme inhibition | purified PglD enzyme, DTNB colorimetric CoA detection | inhibition, % at 12.5 µM | 360,000 compounds, 0.098% hits | AID 602405; in the data active = inhibition above about 16%, passing the limit was not always enough
# CDK5 p35 inh – blocks human CDK5/p35 kinase activity; Q00535+Q15078; AID 488839; Recombinant CDK5/p35, ADP-Glo luminescence, 60 min; 330,000 compounds, 0.01% hits; inhibition, % at 10 µM;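 active = highest replicate inhibition of at least 50% and at least 75% of replicates reaching 50%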;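 also: plate controls were DMSO neutral control for no effect and GW8510 at 10 µM for full effect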
# dFosB activator – enhances mouse delta FosB homodimer DNA binding; 340,000 compounds, 0.99% hits; P13346; activation, % at 25 µM; AID 493131; purified delta FosB, TAMRA-CDK5 oligo fluorescence polarization; percent of positive-control signal above neutral wells;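 active = mean activation above about 17%, with every replicate also reaching it, limit read from the data, passing the limit was not always enough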
# Target sequence (P13346 whole entry, looked up): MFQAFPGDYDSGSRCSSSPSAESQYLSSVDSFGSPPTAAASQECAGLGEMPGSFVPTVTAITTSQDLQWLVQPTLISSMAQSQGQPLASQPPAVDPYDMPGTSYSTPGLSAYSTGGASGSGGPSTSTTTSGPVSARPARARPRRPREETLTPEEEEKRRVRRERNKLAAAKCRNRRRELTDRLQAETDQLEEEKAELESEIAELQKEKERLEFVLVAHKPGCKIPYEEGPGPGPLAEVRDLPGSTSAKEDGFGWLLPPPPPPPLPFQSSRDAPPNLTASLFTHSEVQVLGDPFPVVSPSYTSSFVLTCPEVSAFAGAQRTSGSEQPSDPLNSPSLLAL
# PvdQ acylase – P. aeruginosa PvdQ acylase inhibition; purified PvdQ acylase, fluorescence plate reader; inhibition, % at 10 µM; 340,000 compounds, 0.063% hits; AID 488965; in the data active = inhibition above about 30%, passing the limit was not always enough;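 also: 0% = vehicle neutral wells and 100% = reference inhibitor wells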
# FGF22 binding – binders of recombinant human FGF22 by thermal shift; Q9HCT0; SYPRO orange fluorescence; percent of sucrose octasulfate shift, DMSO zero; activity (Tm shift, normalised), % at 9.99 µM; 340,000 compounds, 1.5% hits;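 active = mean Tm shift, scaled 0 neutral to 100 positive control, at about 1.3% or above, every replicate too, limit read from the data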
# Target sequence (Q9HCT0 whole entry, looked up): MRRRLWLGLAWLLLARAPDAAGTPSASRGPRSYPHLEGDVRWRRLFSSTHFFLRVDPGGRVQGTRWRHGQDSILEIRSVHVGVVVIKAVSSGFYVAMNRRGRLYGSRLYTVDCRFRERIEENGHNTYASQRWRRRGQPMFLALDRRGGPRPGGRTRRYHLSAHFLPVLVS
# SIRT5 block – sirtuin-5 (human) deacylase inhibition; Q9NXA8; Purified SirT5, succinyl-peptide AMC, trypsin-coupled fluorescence; inhibition, % at 15 µM; 330,000 compounds, 1.1% hits; AID 652115; in the data active = inhibition above about 15%
# * hit, by the source's call; / = not tested or not shown.
SMILES,PglD inh,CDK5 p35 inh,dFosB activator,PvdQ acylase,FGF22 binding,SIRT5 block
CN1c2ccc(C3=CCCCC3)cc2[C@@H]2[C@@H](CCN2S(=O)(=O)c2ccccc2)[C@H]1CO,-3.1,/,/,/,0.1,-1.2
Cc1nc2nc(SCC(=O)O)nn2c(C)c1Cc1ccccc1Cl,/,-0.3,1.3,-11.7,43.2*,1.3
C[C@H]1CCCCO[C@@H](CN(C)C(=O)C2CCCCC2)[C@@H](C)CN([C@@H](C)CO)C(=O)c2cc(NC(=O)Cc3ccccc3)ccc2O1,-0.5,/,/,/,1.9*,-1.1
Cc1ccccc1OCC(=O)Nc1cnn(CCCC(=O)O)c1,0.6,-0.5,1.4,-13.4,0.1,17.0*
C[C@@H]1CN([C@@H](C)CO)C(=O)c2cc(NC(=O)Cc3cn(C)c4ccccc34)ccc2O[C@@H]1CN(C)C(=O)Nc1cccc2ccccc12,-6.8,/,/,/,-0.2,-9.9
CCOc1cc(/C=N/O)cc(Br)c1OCC,1.2,1.4,-5.9,-15.6,/,/
Cc1ccccc1C1c2[nH]c3ccccc3c2C[C@H]2C(=O)N(C3CC3)CC(=O)N12 (some centres not stated),4.0,0.9,0.7,2.1,0.0,-0.7
COc1ccc(NC(=S)N/C(=N/S(=O)(=O)c2ccc(C)cc2)c2ccccc2)cc1,1.9,-2.2,-3.7,-6.7,43.2*,0.7
CC=Cc1ccc2n(c1=O)C[C@H]1[C@H](CO)[C@@H](C(=O)N3CCCCC3)[C@@H]2N1C(=O)C1CCC1 (mixture of isomers),-1.0,/,/,/,-0.2,-20.4
CC1CCCCN1C(=O)Nc1cccc(C(F)(F)F)c1 (configuration not stated),/,0.8,-1.4,-10.9,0.1,-3.4
CCOc1ccc(NC(C)=O)cc1[N+](=O)[O-],/,0.1,0.8,-2.1,43.4*,-5.8
COc1ccc(NC(=O)N(C)C[C@@H]2Oc3cc(C#CCC(C)C)ccc3S(=O)(=O)N([C@H](C)CO)C[C@H]2C)cc1,9.1,/,/,/,-0.1,24.5*
Cc1nn(-c2ccccc2)c(Cl)c1/C=N/NC(N)=O,3.2,0.6,-13.2,-3.4,0.0,-4.0
COc1ccc(CCN(Cc2cc3ccc(C)cc3n3nnnc23)C(C)=O)cc1OC,/,0.0,-6.5,-4.2,0.0,25.7*
Cc1ccccc1-c1cnc2c(c1)C(=O)N([C@@H](C)CO)C[C@H](C)[C@@H](CN(C)C(=O)CN(C)C)O2,0.6,/,/,/,-0.3,-1.5
CCOc1ccc(C(C)=O)cc1CSc1nc2nc(C)cc(C)n2n1,/,-0.3,-11.2,-11.8,43.2*,0.8
O=C1c2ccccc2C(c2nnnn2Cc2ccccc2)N1Cc1ccco1 (configuration not stated),/,/,/,/,-0.3,15.3*
COc1cc2c(cc1OC)C(c1cccc(Cl)c1)CC(=O)N2 (configuration not stated),-5.5,-0.5,-5.0,-8.0,-0.1,1.4
CN1C(=O)c2cc(NC(=O)c3cccc(F)c3)ccc2OC[C@@H]2O[C@H](CC(=O)Nc3ccccc3)CC[C@H]21,3.4,/,/,/,-0.1,4.2
O=C(/C=C/c1cccs1)c1cc(Cl)ccc1O,1.7,-0.4,-9.3,77.3*,0.1,-2.6
C[C@H](O)C#Cc1ccc2c(c1)O[C@H](CN(C)Cc1ccc(-c3ccccc3)cc1)[C@@H](C)CN([C@H](C)CO)S2(=O)=O,9.2,/,/,/,-0.5,27.6*
CC(=O)c1ccc(N(C(=O)c2ccco2)C(C(=O)NC2CCCC2)c2ccc(N3CCOCC3)cc2)cc1 (configuration not stated),-9.3,-4.0,-4.7,3.2,43.7*,0.7
C(=N\Nc1nc(-c2ccccc2)cs1)/c1ccco1,2.0,-1.2,-3.0,12.5,/,/
C[C@H](CO)N1C[C@H](C)[C@H](CN(C)C)Oc2cc(-c3ccc(F)cc3)ccc2S1(=O)=O,0.1,/,/,/,0.0,-5.3
Cc1[nH][nH]c(=O)c1C=NCc1ccc(Cl)cc1,-1.6,1.2,-0.9,-7.7,43.4*,0.9
SMILES,PglD inh,CDK5 p35 inh,dFosB activator,PvdQ acylase,FGF22 binding,SIRT5 block
O=C(C[C@H]1CC[C@@H]2[C@H](COC[C@H](O)CN2C(=O)C2CCOCC2)O1)NCc1ccncc1,1.3,/,/,/,0.1,1.2
Cc1cn(C2OC(COC(=O)c3ccccc3)C(O)C2Cl)c(=O)[nH]c1=O (configuration not stated),-0.2,-0.1,0.2,-17.1,43.0*,0.5
C[C@H](CO)N1C[C@H](C)[C@H](CN(C)S(=O)(=O)c2cccs2)OCCCC[C@H](C)Oc2ccc(NC(=O)C3CCCCC3)cc2C1=O,4.2,/,/,/,0.2,12.3
C[C@H](CO)N1C[C@H](C)[C@@H](CN(C)C(=O)Nc2ccc(F)cc2)OCCCC[C@H](C)Oc2ccc(NC(=O)Nc3cccc4ccccc34)cc2C1=O,-1.2,/,/,/,-0.1,4.5
O=C(NC1CC1)C1CCN(C2CCN(C(=O)CC3=CCCCC3)CC2)CC1,5.0,1.4,-10.6,-6.3,0.1,28.9*
O=C(CN=C1NS(=O)(=O)c2ccccc21)OCC(=O)c1cc(F)ccc1F,4.7,-4.4,0.8,-5.8,43.0*,-0.7
CCCC#Cc1ccc([C@@H]2[C@H]3CN(S(=O)(=O)c4ccccc4C)CCCCN3[C@H]2CO)cc1,-0.1,/,/,/,0.1,3.7
C=C(C)Cn1c(N2CCN(c3ccc(OC)cc3)CC2)nc2c1c(=O)n(C)c(=O)n2C,/,-3.6,-8.6,-9.7,40.7,29.3*
COc1ccc(S(=O)(=O)Nc2ccc3c(c2)CC(=O)N([C@@H](C)CO)C[C@H](C)[C@H](CN(C)Cc2ccc(C(F)(F)F)cc2)O3)cc1,-3.6,/,/,/,-0.9,21.7*
COc1cc2sc3cc(NCC[C@@H]4CCCN4C)ccc3c(=O)c2cc1OC,-1.1,5.2,29.9*,10.7,-0.6,/
CC1=Nc2cc(C(=O)NCCCOC(C)C)ccc2Sc2ccccc21,-4.9,0.1,-9.2,5.8,43.0*,-2.9
Cc1cccc(Nc2nc(N)c([N+](=O)[O-])c(N3CCCC(C)C3)n2)c1 (configuration not stated),/,9.8,44.8*,4.1,/,/
CCCNC(=O)Cn1c(-c2ccc(F)cc2)cc(C(=O)OCC)c1C,/,1.6,-7.9,0.7,43.4*,-0.2
O=C(NCc1ccccc1)c1nc(-c2cccs2)no1,/,1.4,-1.0,-7.9,44.0*,2.1
COC(=O)c1c(NC(=O)CSc2ccccc2N)sc(C)c1C,-5.2,0.7,-8.0,8.7,42.9*,-3.3
C=CCN1C(=O)/C(=C2/Sc3ccccc3N2CC)SC1=S,-1.0,0.3,-8.6,-6.7,0.1,/
O=C(NC1CCS(=O)(=O)C1)/C(=C\c1ccccc1)NC(=O)c1ccccc1 (configuration not stated),/,-0.5,-2.3,-6.1,/,/
O=C(CN1CCc2ccccc2C1)Nc1ccc(F)cc1F,1.5,0.6,-2.2,-4.1,43.5*,-0.3
Cc1cccc(-c2ncc(CN3CCN(CC(C)C)C(CCO)C3)cn2)c1 (configuration not stated),-6.8,0.1,-4.5,-15.9,42.9*,-0.4
CC(C)Cc1nnc(NC(=O)CCC(=O)N2CCN(c3ccc([N+](=O)[O-])cc3)CC2)s1,-7.3,0.7,-7.9,-3.3,-0.1,7.7
